Among the test systems are SK-MEL-2 melanoma; EKVX NSCLC; SN12C renal; UO-31 renal; TK-10 renal; ACHN renal; CAKI-1 renal; A498 renal; CCRF-CEM leukemia; MOLT-4 leukemia.
Common to all, as to assay: NCI-60 one-dose screen, 48 h (100 = growth as untreated, 0 = no growth, -100 = all killed)
What all share (details): 10 µM unless noted

This note sets out measurements from PubChem BioAssay (NCI).

Compounds without any hit were thinned out: in the full panel of roughly 83,000, 20% have a hit.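 Testing used 96-well plates and a 48-hour single-concentration exposure. Example: -40 means 40% of the starting cells died.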 Unmarked numbers belong to inactive results. The source made the active and inactive calls. Rule for the calls: active = growth percent below 10; inactive = the rest.

`COC1=CC(c2ccc[nH]2)=N/C1=C\c1[nH]c(C)c(CC(=O)OCc2ccccc2)c1C`: the growth with SK-MEL-2 melanoma is -38.6% (active); in the experiment with EKVX NSCLC, 5.59% (active); with SN12C renal it was 6.3% (active); with UO-31 renal, -69% (active); in the experiment on TK-10 renal it was 4.1% (active); with ACHN renal, -9.81% (active). The growth in the experiment on CAKI-1 renal was 0.261% (active); in the experiment with A498 renal, -11.9% (active); in the experiment on CCRF-CEM leukemia it was 4.82% (active).
In the case of `COc1ccc(OC)c(-c2cn3nc(-c4c[nH]c5ccc(Br)cc45)sc3n2)c1`, the growth in the experiment on SK-MEL-2 melanoma is 86.3%; in the experiment with EKVX NSCLC, 36.9%; in the experiment with SN12C renal, 44.2%; in the experiment with UO-31 renal, 45%; with TK-10 renal it was 62%; with ACHN renal, 38.8%. Also, the growth with CAKI-1 renal is 29.7%; in the experiment with A498 renal it was 86.1%; in the experiment with CCRF-CEM leukemia it was 32.8%.
Consider `CC(CN)[C@@H]1CC[C@]2(CO)CC[C@]3(C)[C@H](CC[C@@H]4[C@@]5(C)CCC(N)C(C)(C)[C@@H]5CC[C@]43C)[C@@H]12` (some centres undefined), for which the growth with SK-MEL-2 melanoma is 81.6%; in the experiment on EKVX NSCLC, -44.7% (active); in the experiment on SN12C renal, 25.5%; in the experiment with UO-31 renal, 0.963% (active); with TK-10 renal, 57.7%; with ACHN renal, 17.7%. Besides, the growth in the experiment with CAKI-1 renal was 33.7%; in the experiment on A498 renal it was 92.2%; in the experiment with CCRF-CEM leukemia it was -32.1% (active).
For the molecule `CCOC(=O)/C=C/c1c(C)[nH]c(=O)[nH]c1=O`, the growth in the experiment on SK-MEL-2 melanoma was 30.1%; with EKVX NSCLC, 77.6%; in the experiment on SN12C renal, 95.4%; with UO-31 renal, 102%; with TK-10 renal it was 95.5%; with ACHN renal, 1.8% (active). The growth is 63.8% with CAKI-1 renal, 111% in the experiment on A498 renal and 89.3% in the experiment on CCRF-CEM leukemia.
Turning to `Cn1c(O)c(C(/C=C/c2ccccc2)=Nc2ccccc2N)c(=O)n(C)c1=O`, the growth with SK-MEL-2 melanoma was 129%; in the experiment with EKVX NSCLC it was 82%; with SN12C renal, 96.1%; with UO-31 renal it was 83.4%; in the experiment with TK-10 renal it was 134%; in the experiment on ACHN renal it was 99.3%. Besides, the results for the growth in the experiment with CAKI-1 renal, in the experiment with A498 renal and with CCRF-CEM leukemia were 102%, 130% and 67.3%, respectively.
For the molecule `Cn1ncc2ccc(-c3nc(-c4ccccc4)[nH]c3-c3n[nH]c(=O)n3C3CC3)cc21`, the growth in the experiment on SK-MEL-2 melanoma was 101%; in the experiment on EKVX NSCLC, 96%; in the experiment on SN12C renal, 101%; in the experiment on UO-31 renal, 93.1%; in the experiment with TK-10 renal it was 103%; with ACHN renal it was 97%. Besides, the growth in the experiment on CAKI-1 renal was 94.8%; with A498 renal it was 48.7%; in the experiment with CCRF-CEM leukemia it was 96.4%.
Regarding `CCOC(=O)c1cn2ncnc(Oc3ccc(NC(=O)NC4CC4)c(F)c3)c2c1C`, the growth in the experiment with SK-MEL-2 melanoma is 114%; in the experiment with EKVX NSCLC, 96.3%; in the experiment with SN12C renal, 95.1%; with UO-31 renal, 70.6%; in the experiment on TK-10 renal, 119%; in the experiment with ACHN renal, 93.5%. For the same molecule, the growth in the experiment on CAKI-1 renal is 102%; with A498 renal it was 54.2%; in the experiment on CCRF-CEM leukemia, 90.9%.
Take `N#Cc1c(-c2cccc([N+](=O)[O-])c2)cc(-c2ccc(Nc3nc(Nc4ccc(F)cc4)nc(Nc4ccc(F)cc4)n3)cc2)nc1N`: the growth in the experiment on SK-MEL-2 melanoma is 68.1%; with EKVX NSCLC it was 137%; with SN12C renal it was 137%; in the experiment with UO-31 renal, 83.7%; with TK-10 renal, 128%; in the experiment with ACHN renal, 108%. Further, the growth is 113% with CAKI-1 renal, 115% in the experiment with A498 renal and 78% in the experiment with CCRF-CEM leukemia.
As to `C[Se]C(=O)CC1=C2C=C(F)C=CC2/C(=C\c2ccc(S(C)=O)cc2)C1C` (centres undefined), the growth in the experiment on SK-MEL-2 melanoma was 17.3%; with EKVX NSCLC, -7.14% (active); in the experiment with SN12C renal, -51.6% (active); in the experiment on UO-31 renal, 18%; in the experiment with TK-10 renal it was -19.2% (active); in the experiment with ACHN renal, 11%. Besides, the growth with CAKI-1 renal is -20.9% (active); in the experiment on A498 renal it was -64.8% (active); in the experiment on CCRF-CEM leukemia it was 10.6%.
In the case of `CCOC(=O)c1c(C)c2c(n1C)CSc1cc(S(=O)(=O)c3ccccc3)c(=O)[nH]c1-2`, the growth was 30.7% [100 µM] in the experiment on SK-MEL-2 melanoma; 14.7% [100 µM] in the experiment with EKVX NSCLC; 24.8% [100 µM] with SN12C renal; 22.7% [100 µM] with UO-31 renal; 24.8% [100 µM] in the experiment on TK-10 renal; 25.9% [100 µM] with ACHN renal. Besides, the growth in the experiment on CAKI-1 renal was 26.3% [100 µM]; in the experiment with A498 renal it was 44.9% [100 µM]; in the experiment with CCRF-CEM leukemia, 29.2% [100 µM].
Regarding `COCCCOc1cc(C[C@@H](C[C@H](N)[C@@H](O)C[C@H](C(=O)NCC(C)(C)C(N)=O)C(C)C)C(C)C)ccc1OC`, the growth with SK-MEL-2 melanoma is 104%; in the experiment on EKVX NSCLC it was 92.6%; in the experiment on SN12C renal, 104%; with UO-31 renal it was 84.4%; with TK-10 renal, 109%; in the experiment with ACHN renal, 101%. The growth with CAKI-1 renal is 89.2%; in the experiment with A498 renal, 103%; in the experiment with CCRF-CEM leukemia, 110%.
As for `Cn1c(/C=C/[N+](=O)[O-])cc2ccccc21`, the growth was 11.2% in the experiment on SK-MEL-2 melanoma; 46.1% with EKVX NSCLC; 43.7% in the experiment with SN12C renal; -56.9% (active) with UO-31 renal; 57.7% with TK-10 renal; -29.7% (active) in the experiment with ACHN renal. Moreover, the growth is 82.8% with CAKI-1 renal, -20% (active) in the experiment on A498 renal, 30.1% with CCRF-CEM leukemia and 26.7% in the experiment on MOLT-4 leukemia.
As for `COc1ccc(C(c2cc(OC)c(OC)c(OC)c2)N2CCCC2)cc1` (centres undefined), the growth in the experiment on SK-MEL-2 melanoma was 55.7%; in the experiment on EKVX NSCLC, 87.8%; in the experiment with SN12C renal, 108%; in the experiment on UO-31 renal, 75.1%; in the experiment on TK-10 renal, 88.3%; in the experiment with ACHN renal, 103%. The growth in the experiment with CAKI-1 renal was 77.5%; in the experiment with A498 renal it was 31.2%; in the experiment with CCRF-CEM leukemia, 71.2%; with MOLT-4 leukemia it was 78.1%.
Take `CN(C)c1ccc(/C=C2/C=C(c3ccccc3)OC2=O)cc1`: the growth in the experiment with SK-MEL-2 melanoma is 84.6%; with EKVX NSCLC it was 109%; in the experiment on SN12C renal, 107%; in the experiment on UO-31 renal, 73.7%; in the experiment with TK-10 renal, 110%; in the experiment on ACHN renal, 97.1%. The growth in the experiment with CAKI-1 renal was 91.3%; in the experiment with A498 renal, 95.8%; in the experiment on CCRF-CEM leukemia, 52.7%; with MOLT-4 leukemia it was 49.7%.
